Measured values published in PubChem BioAssay (NCATS).
Where “and” joins values, the source holds several entries; their conditions need not be identical. Equal values may be shown once. Results filed as inconclusive are left out. Calls of active or inactive are those of the source. The call rests on the fitted dose curve; in most records, active means well fitted inhibition curve with a large enough effect; inconclusive means small, poorly fitted or top-dose-only effect; inactive means flat fitted curve, though single readings scatter.

Key:
CRL-7250 = normal cell line; test: Cytotoxic Profiling of Annotated Libraries Using Quantitative High-Throughput Screening (AID 1296008); details: Five cell lines viability, CellTiter-Glo ATP luminescence, 48-72 h; max response: stronger effect = lower value; further: potency means the concentration at half of the fitted maximal effect; on max response: on the % scale 0 is the no-effect control and ±100 the full control effect
In short: (§1)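 Compounds were pin-transferred onto cells and incubated 48 or 72 hr at 37 degree Celsius, 95% humidity. CellTiter-Glo was added, plates sat 10 min at room temperature, then ATP-coupled luminescence was imaged as the viability read-out.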

HEK293 = test: as above; details: Five cell lines viability, CellTiter-Glo ATP luminescence, 48-72 h; max response: stronger effect = lower value
In short: as §1

HaCat [1] = test: as above; details: Five cell lines viability, CellTiter-Glo ATP luminescence, 48-72 h; max response: stronger effect = lower value
In short: as §1

NIH3T3 = test: as above; details: Five cell lines viability, CellTiter-Glo ATP luminescence, 48-72 h; max response: stronger effect = lower value
In short: as §1

HEK293T = test: qHTS assay to identify novel small-molecules to repurpose for Merkel cell carcinoma treatment (AID 1296009); details: MCC and control cell lines, CellTiter-Glo viability, 72 h; series mostly up to 44.8 µM
In short: (§2)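 Viability readout: ATP luminescence (CellTiter-Glo) after 72 hr drug exposure at 37 degree celsius. Dose-response format was 8 points for NPC and 11 points for MIPE; data normalized to in-plate controls.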

HACAT [2] = test: as above; details: MCC and control cell lines, CellTiter-Glo viability, 72 h; at 44.8 µM (top of the series) unless noted
In short: as §2

KB-3-1 = test: Cytotoxic Profiling of Annotated Libraries Using Quantitative High-Throughput Screening (AID 1296008); details: Five cell lines viability, CellTiter-Glo ATP luminescence, 48-72 h; max response: stronger effect = lower value; further: potency means the concentration at half of the fitted maximal effect; on max response: on the % scale 0 is the no-effect control and ±100 the full control effect
In short: as §1

TAB113 = test: qHTS profiling for inhibitors of Plasmodium falciparum proliferation (AID 504749);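 further: 0% = DMSO vehicle and full inhibition = artemisinin control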; details: P. falciparum in erythrocytes, SYBR Green DNA, 72 h; series mostly up to 28.7 µM
In short: (§3)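 Quantitative HTS: compounds pinned into medium, infected erythrocytes added (0.3% parasitemia, 2.5% hematocrit), 72 h culture at 37 C under 5% CO2. Saponin/Triton lysis with SYBR Green I, overnight RT, then fluorescence read.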

TAB165 = test: as above; details: P. falciparum in erythrocytes, SYBR Green DNA, 72 h; series mostly up to 28.7 µM
In short: as §3
Further: nearly all actives have a fitted effect of over 60% in size.

CN1C(=O)N[C@@H](Cc2c[nH]c3c(Cl)cccc23)C1=O
inactive: max response (CRL-7250) -3.21% | outcome (HEK293) | max response (HaCat [1]) -0.267% | outcome (NIH3T3) | Potency (HEK293T)

CC(=O)O[C@@H]1[C@@H](OC(=O)/C=C/c2ccccc2)[C@H](C)O[C@@H](O[C@H]2[C@@H]3C=CO[C@@H](O[C@@H]4O[C@H](CO)[C@@H](O)[C@H](O)[C@H]4O)[C@@H]3[C@@]3(CO)O[C@@H]23)[C@@H]1OC(C)=O
inactive: max response (CRL-7250) -9.67% | outcome (HEK293) | max response (HaCat [1]) -6.34% | outcome (NIH3T3) | Potency (HEK293T)

O=C1C[C@@H](c2ccc(O)cc2)Oc2cc(O)ccc21
inactive: max response (CRL-7250) -9.15% | outcome (HEK293) | outcome (HaCat [1]) | max response (NIH3T3) 1.22% | outcome (HACAT [2]) | Potency (HEK293T)

CC(CCC1(O)OC2CC3C4CCC5CC(O[C@@H]6O[C@H](CO)[C@@H](O)[C@H](O)[C@H]6O[C@@H]6OC[C@@H](O)[C@H](O)[C@H]6O)C(O)CC5(C)C4CCC3(C)C2C1C)CO[C@@H]1O[C@H](CO)[C@@H](O)[C@H](O)[C@H]1O (some centres undefined)
inactive: max response (CRL-7250) -0.157% | outcome (HEK293) | outcome (HaCat [1]) | outcome (NIH3T3) | outcome (HACAT [2]) inactive [at 9.27 µM] | outcome (HEK293T) inactive [at 9.27 µM]

CC/C=C/CC1=C(CCCCCCCC(=O)O)CCC1=O
inactive: max response (CRL-7250) 0.164% | outcome (HEK293) | outcome (HaCat [1]) | max response (NIH3T3) -0.116% | outcome (HACAT [2]) | Potency (HEK293T)

NC(=O)c1ccc(OCC2NC(=O)C3CCCN3C2=O)cc1 (centres undefined)
inactive: max response (CRL-7250) -2.01% | outcome (HEK293) | max response (HaCat [1]) -3.74% | outcome (NIH3T3) | Potency (HEK293T)

CC(C)(C)NCC(O)COc1cccc2c1CCCC2=O (centres undefined)
inactive: outcome (CRL-7250) | outcome (HEK293) | max response (HaCat [1]) -7.74% | outcome (KB-3-1) | outcome (NIH3T3) | Potency (HEK293T)

O=C(O)c1cnn(-c2nc3cc(OC(F)(F)F)c(Cl)cc3[nH]2)c1
inactive: max response (CRL-7250) -25.2% | outcome (HEK293) | max response (HaCat [1]) 3.71% | max response (KB-3-1) 4.77% | outcome (NIH3T3) | Potency (HEK293T)

CC(=O)c1c(C)cc(O)cc1O[C@@H]1O[C@H](CO)[C@@H](O)[C@H](O)[C@H]1O
inactive: max response (CRL-7250) -5.78% | outcome (HEK293) | outcome (HaCat [1]) | outcome (NIH3T3) | outcome (HACAT [2]) | Potency (HEK293T)

COc1ccc2c(c1O)OC[C@H]1c3ccc(O)cc3O[C@@H]21
inactive: max response (CRL-7250) 2.17% | outcome (HEK293) | outcome (HaCat [1]) | outcome (NIH3T3) | outcome (HACAT [2]) | Potency (HEK293T)

CC(C)(OC1OC(CO)C(O)C(O)C1O)C1CCC(O)(CO)C2CC(O)C(C)(O)C2C1 (centres undefined)
inactive: max response (CRL-7250) -5.53% | outcome (HEK293) | max response (HaCat [1]) 0.555% | outcome (NIH3T3) | Potency (HEK293T)

CC1(C)NC2N(C1=O)c1ccccc1C2(O)CC(C(=O)O)n1cnc2ccccc2c1=O (centres undefined)
inactive: outcome (CRL-7250) | outcome (HEK293) | max response (HaCat [1]) -3.78% | max response (NIH3T3) -5.13% | Potency (HEK293T)

CC[C@H]1OC(=O)C[C@@H](O)[C@H](C)[C@@H](O[C@@H]2O[C@H](C)[C@@H](O)[C@H](N(C)C)[C@H]2O)[C@@H](CCN2C[C@H](C)C[C@H](C)C2)C[C@@H](C)C(=O)/C=C/C(C)=C/[C@@H]1CO[C@@H]1O[C@H](C)[C@@H](O)[C@@H](OC)[C@H]1OC
inactive: max response (CRL-7250) 1.46% | outcome (HaCat [1]) | max response (KB-3-1) 2.68% and 4.42% | outcome (NIH3T3) | outcome (HACAT [2])

CON(C)C(=O)N1N=C(c2cc(F)ccc2F)S[C@@]1(CCCN)c1ccccc1
inactive: max response (CRL-7250) -53.9% and -40.4% | max response (NIH3T3) -29.1%
active: Potency (HEK293) 4.6 nM | Potency (KB-3-1) 8.2 nM

C[C@@]12C[C@]3(O)O[C@H](O1)[C@]1(COC(=O)c4ccccc4)[C@H]3C[C@@]12O[C@@H]1O[C@H](COC(=O)c2ccccc2)[C@@H](O)[C@H](O)[C@H]1O
inactive: max response (CRL-7250) -3.18% | outcome (HEK293) | outcome (HaCat [1]) | max response (NIH3T3) 1.22% | outcome (HACAT [2]) inactive [at 17.4 µM] | Potency (HEK293T)

C=CC1(C)CC2=CCC3C(C)(C(=O)O)CCCC3(C)C2CC1OC(C)=O (centres undefined)
inactive: outcome (CRL-7250) | outcome (HEK293) | max response (HaCat [1]) -6.85% | outcome (NIH3T3) | Potency (HEK293T)

CCC(=O)O[C@]1(C(=O)CCl)[C@@H](C)C[C@H]2[C@@H]3C[C@H](F)C4=CC(=O)C=C[C@]4(C)[C@@]3(F)[C@@H](O)C[C@@]21C
inactive: max response (CRL-7250) -3.75% | max response (HaCat [1]) -1.16% | max response (KB-3-1) -4.75% and -10.3% | max response (NIH3T3) 1.57%

CC1(C)CC2C3=CCC4C5(C)CCC(OC6OC(CO)C(O)C(OC7OC(CO)C(O)C(OC8OC(CO)C(O)C(OC9OC(COC%10OC(CO)C(O)C(O)C%10O)C(O)C(O)C9O)C8O)C7O)C6O)C(C)(C)C5CCC4(C)C3(C)CCC2(C(=O)O)CC1O (centres undefined)
inactive: outcome (CRL-7250) | outcome (HEK293) | max response (HaCat [1]) -4.22% | max response (NIH3T3) 2.99% | outcome (HEK293T) inactive [at 9.27 µM]

COC(=O)C[C@@H]1C(C(=O)O)=CO[C@@H](O[C@@H]2O[C@H](CO)[C@@H](O)[C@H](O)[C@H]2O)/C1=C\COC(=O)/C=C\c1ccccc1
inactive: max response (CRL-7250) -11.7% | outcome (HEK293) | outcome (HaCat [1]) | max response (NIH3T3) -14.1% | outcome (HACAT [2]) inactive [at 17.4 µM] | Potency (HEK293T)

C[C@@H]1C[C@H]2[C@@H]3CCC4=CC(=O)C=C[C@]4(C)[C@@]3(F)[C@@H](O)C[C@]2(C)[C@@]1(O)C(=O)COP(=O)(O)O
inactive: max response (CRL-7250) -4.68% | max response (HEK293) 4.74% | max response (KB-3-1) 13.8% | outcome (KB-3-1)

C=C(NC(=O)C(=C)NC(=O)c1csc(C2=N[C@@H]3c4csc(n4)[C@H]4NC(=O)c5csc(n5)[C@H]([C@](C)(O)[C@@H](C)O)NC(=O)[C@H]5CSC(=N5)C(=CC)NC(=O)C([C@@H](C)O)NC(=O)c5csc(n5)[C@]3(CC2)NC(=O)[C@H](C)NC(=O)C(=C)NC(=O)[C@H](C)NC(=O)C([C@@H](C)CC)NC2C=Cc3c([C@H](C)O)cc(nc3C2O)C(=O)O[C@@H]4C)n1)C(N)=O (some centres undefined)
inactive: max response (KB-3-1) -16.7%

C=CC1=C(C)C2=CC3=NC(=C(CC(=O)[O-])C4=NC(=C(C)C4=C([O-])[O-])C=c4[n-]c(c(C)c4CC)=CC1=N2)C(CCC(=O)[O-])C3C.[Cu+2].[Na+].[Na+].[Na+] (centres undefined)
inactive: max response (KB-3-1) -6.08%

OCCO[C@@H]1[C@@H](O)[C@H](O)[C@@H](CO)O[C@@H]1O
inactive: max response (KB-3-1) 22%

CC(=O)Oc1c(C)cc(OCC(O)CNC(C)C)c(C)c1C (centres undefined)
inactive: Potency (TAB113) | Potency (TAB165) | max response (KB-3-1) 4.82%

CC(=O)N(CC(C)C(=O)O)c1c(I)cc(I)c(N)c1I (centres undefined)
inactive: max response (KB-3-1) -8.47%

CCOc1cc2ncc(C#N)c(Nc3ccc(OCc4ccccn4)c(Cl)c3)c2cc1NC(=O)/C=C/CN(C)C
active: Potency (HEK293) 1420 nM | Potency (HaCat [1]) 224 nM
inactive: max response (KB-3-1) -14.4%

CC(C)NCC1CCc2cc(CO)c([N+](=O)[O-])cc2N1 (centres undefined)
inactive: max response (KB-3-1) 2.46%

CC(=O)N[C@@H](CC(=O)N[C@@H](CCC(=O)O)C(=O)O)C(=O)O
inactive: max response (KB-3-1) -12.8%

C[C@]12C=CC(=O)N[C@@H]1CC[C@@H]1[C@@H]2CC[C@]2(C)[C@@H](C(=O)Nc3cc(C(F)(F)F)ccc3C(F)(F)F)CC[C@@H]12
inactive: max response (KB-3-1) 5.03%
